PglD inh: PglD (C. jejuni) enzyme inhibition; purified PglD enzyme, DTNB colorimetric CoA detection; 0.098% of 360,000 active; inhibition, % at 12.5 µM; AID 602405; in the data active means inhibition above about 16%, passing the limit was not always enough
SIRT5 block: inhibitors of human sirtuin-5 desuccinylase; Q9NXA8; Purified SirT5, succinyl-peptide AMC, trypsin-coupled fluorescence; inhibition, % at 15 µM; 1.1% of 330,000 active; AID 652115; in the data active means inhibition above about 15%
Target sequence (Q9NXA8 whole entry, looked up): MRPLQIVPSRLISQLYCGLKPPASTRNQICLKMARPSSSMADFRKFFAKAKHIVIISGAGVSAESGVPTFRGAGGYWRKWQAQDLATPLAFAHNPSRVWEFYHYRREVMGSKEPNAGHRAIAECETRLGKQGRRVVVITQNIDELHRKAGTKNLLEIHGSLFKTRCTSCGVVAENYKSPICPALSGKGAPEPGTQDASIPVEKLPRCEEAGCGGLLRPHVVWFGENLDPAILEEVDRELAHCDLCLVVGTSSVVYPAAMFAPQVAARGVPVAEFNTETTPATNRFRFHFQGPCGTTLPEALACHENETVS
FGF22 binding: FGF22 (human) thermal shift binding. activity (Tm shift, normalised), % at 9.99 µM. 1.5% of 340,000 active. Q9HCT0. AID 651658. recombinant FGF22 thermal shift, SYPRO orange fluorescence; percent of sucrose octasulfate shift, DMSO zero;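 active means mean Tm shift, scaled 0 neutral to 100 positive control, at about 1.3% or above, every replicate too, limit read from the data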
dFosB activator: activators of mouse delta FosB homodimer; purified delta FosB, TAMRA-CDK5 oligo fluorescence polarization; percent of positive-control signal above neutral wells; P13346; 0.99% of 340,000 active; activation, % at 25 µM;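 active means mean activation above about 17%, with every replicate also reaching it, limit read from the data, passing the limit was not always enough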
CDK5 p35 inh: inhibitors of human CDK5/p35 kinase. 0.01% of 330,000 active. Recombinant CDK5/p35, ADP-Glo luminescence, 60 min. AID 488839. Q00535+Q15078. inhibition, % at 10 µM;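 active means highest replicate inhibition of at least 50% and at least 75% of replicates reaching 50%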;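 further: plate controls were DMSO neutral control for no effect and GW8510 at 10 µM for full effect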
PvdQ acylase: P. aeruginosa PvdQ acylase inhibition. purified PvdQ acylase, fluorescence plate reader. inhibition, % at 10 µM. 0.063% of 340,000 active. AID 488965; in the data active means inhibition above about 30%, passing the limit was not always enough;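 further: 0% = vehicle neutral wells and 100% = reference inhibitor wells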
* = called active by the depositor; x = no result shown. Shown are actives, neighbours in structure and some others; about 2.8% of the full set was active somewhere.

SMILES | PglD inh | SIRT5 block | FGF22 binding | dFosB activator | CDK5 p35 inh | PvdQ acylase
COc1cc(/C=C/C(=O)OCC(=O)Nc2cccc(F)c2)ccc1O | 6 | x | 45* | -3 | -5 | -15
O=C(Nc1cccc(F)c1)N1C[C@H]2[C@@H](c3ccccc31)[C@H](CO)N2C(=O)Cc1ccccc1 | -4 | 2 | -1 | x | x | x
CCN(C[C@H]1N[C@@](C)(C(=O)OC)[C@H]2C(=O)N(C)C(=O)[C@@H]12)C(=O)c1ccc(F)cc1 | 1 | 28* | 0 | -3 | 2 | -8
CN(C)c1ccc(/C=C/c2ccc3ccccc3[n+]2C)cc1 | -2 | x | x | 96* | 12 | -10
O=C(c1ccco1)N1CCN(Cc2cccc([N+](=O)[O-])c2)CC1 | x | -3 | 44* | 2 | -3 | 4
CC(/C=N/Nc1nc(C)cc(=O)[nH]1)=C\c1ccccc1 | 7 | -1 | 43* | -9 | -7 | 1
C[C@H]1CN([C@@H](C)CO)S(=O)(=O)c2ccc(C#CCC3CCCC3)cc2O[C@@H]1CN(C)Cc1ccc(C(=O)O)cc1 | 7 | 14 | x | x | x | x
CCNC(=O)[C@@H]1[C@@H](CO)[C@@H]2Cn3c(ccc(-c4ccccc4F)c3=O)[C@H]1N2S(C)(=O)=O | x | -7 | x | x | x | x
Cc1nnc(NC(=O)CSc2nc(N)c(NC(=O)c3cccs3)c(=O)[nH]2)s1 | 6 | -4 | 0 | 10 | -1 | -19
COCCN(C(=O)COC(=O)/C=C/c1ccc2ccccc2n1)c1c(N)n(Cc2ccccc2)c(=O)[nH]c1=O | 3 | -2 | 0 | 10 | 1 | -16
CCCSc1nc(C)c2cc(C)cc(C)c2n1 | x | x | x | -8 | -1 | -9
Cc1cc(C(=O)Nc2cccc3c2O[C@H](CN(C)C(=O)Nc2ccc(C(F)(F)F)cc2)[C@@H](C)CN([C@@H](C)CO)C3=O)n(C)n1 | 0 | 2 | 0 | x | x | x
COc1cc(/C=C2\C(=O)ON=C2c2ccccc2)cc(Cl)c1O | x | 1 | x | 18* | -1 | -6
Cc1ccc(S(=O)(=O)Nc2ccc3c(c2)C(=O)N([C@@H](C)CO)C[C@@H](C)[C@@H](CN(C)S(=O)(=O)c2ccc(Cl)cc2)O3)cc1 | x | 20* | -1 | x | x | x
Cc1c(C(=O)N(Cc2ccccc2)C2CCS(=O)(=O)C2)oc2ccccc12 (configuration not stated) | 3 | 16* | 0 | -6 | 0 | -9
CC(C)NC(=O)N(C)C[C@@H]1OCCCC[C@@H](C)Oc2ccc(NC(=O)Nc3ccccc3)cc2C(=O)N([C@@H](C)CO)C[C@H]1C | -1 | 8 | 0 | x | x | x
COC(=O)c1ccccc1-c1c2ccc(=N)cc-2oc2cc(N)ccc12 | -4 | 2 | -5 | 88* | 4 | -9
O=C(Nc1ccccc1)N1CC(=O)N2[C@H](CO)[C@H](c3ccc(C#Cc4cccnc4)cc3)[C@H]2C1 | x | -2 | x | x | x | x
Cc1[nH]c2ccccc2c1/C=N/NC(=O)c1cccc(S(=O)(=O)Nc2cccc(C(F)(F)F)c2)c1 | x | 1 | 43* | 7 | 1 | 12
Cc1cccc(C)c1NC(=S)Nc1ccc(Cl)c(Cl)c1 | 6 | 0 | 43* | -4 | 1 | -11
CCOC(=O)C1(Cc2ccccc2)CCCN(C2CCN(C(C)=O)CC2)C1 (configuration not stated) | -9 | 23* | x | 2 | -1 | -5
Cc1noc(C)c1S(=O)(=O)Nc1ccc2c(c1)C(=O)N([C@@H](C)CO)C[C@H](C)[C@@H](CN(C)S(=O)(=O)c1ccc(F)cc1)O2 | x | -5 | 0 | x | x | x
